# Bioassay records: PubChem BioAssay, The Scripps Research Institute Molecular Screening Center
# ASK1 primary = ASK1 kinase inhibitors, primary screen, biochemical, AlphaScreen | hit rate 0.99% among 22,000 | inhibition, % at 7.44 µM | AlphaScreen MKK6 phosphorylation by ASK1, luminescence | Mitogen-activated protein kinase kinase kinase 5 (Homo sapiens), Q99683 | AID 1159602, 2016; in the data active = inhibition above about 35%
# ULK1 inh = ULK1 kinase inhibitors, primary screen, biochemical, AlphaScreen; hit rate 1.9% among 30,000; AlphaScreen Atg13 phosphorylation by ULK1, luminescence; inhibition, % at 5.96 µM; in the data active = inhibition above about 43%
# TruHits interf = AlphaScreen signal interference by compounds, dose response, artefact control for ASK1 inhibitor project, biochemical, TruHits beads. signal interference counterscreen. IC50, µM. shares compounds with ASK1 primary. hit rate 20% among 220. AID 1159604, 2016;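 active = IC50 of 10 µM or lower in the counterscreen; inactive = IC50 above 10 µM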;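 also: loss of AlphaScreen light from TruHits beads alone with no ASK1 enzyme present; potency of signal reduction so a low IC50 flags an assay artifact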
# Hits are given with their value; . = inactive; / = no result given; ! = not confirmed by another sample. This is a sample that favours compounds with a hit; in the whole collection about 2.5% have one here.
SMILES,ASK1 primary,ULK1 inh,TruHits interf
COc1cc(C=NNC(=O)c2ccncc2)ccc1O,/,.,/
Cc1cccc(Nc2ccc3c(cnn3-c3cccc(C(=O)NCCN4CCN(CC5CC5)CC4)c3)c2)c1Cl,36,.,.
Cc1ncn(-c2ccc(Nc3nccc(-c4ccc(C#N)c(N5CCC(O)CC5)c4)n3)cc2)n1,.,.,/
N#CCCNc1cc(-c2cccc(C(F)(F)F)c2)nc(-c2cccnc2)n1,/,.,/
CO[C@@H]1[C@@H](O[C@@H]2O[C@H](C)[C@@H](O[C@H]3C[C@@](C)(O)[C@@H](OC(=O)CC(C)C)[C@H](C)O3)[C@H](N(C)C)[C@H]2O)[C@@H](CC=O)C[C@@H](C)[C@@H](O)/C=C/C=C/C[C@@H](C)OC(=O)C[C@H]1OC(C)=O,/,.,/
COc1cc(NC(=O)Cc2cn(-c3ccc(Nc4cccc(N(C)C)c4)nn3)c3ccccc23)cc(OC)c1OC,.,.,/
c1cn(-c2ccc(Nc3nc4ncnc(Nc5ccc6c(c5)OCO6)c4[nH]3)cc2)cn1,39,.,.
Cc1cnc(-c2ccc(C(=O)N3CCN(C)CC3)cc2)nc1Nc1ccc(N2CCOCC2)cc1,.,.,/
CCN(CC)c1nc(Nc2cc(OC)c(OC)c(OC)c2)nc(N2CCC(N3CCOCC3)CC2)n1,.,.,/
COc1cc(N2CCN(C)CC2)ccc1Nc1cc(Nc2ccccc2-c2ncccn2)c(C(F)(F)F)cn1,38.1,53.3,.
COc1cc2nc(NCc3cccnc3)nc(NCCN(C(C)C)C(C)C)c2cc1OC,.,.,/
Cc1cccc(Nc2ccc3c(cnn3-c3cccc(C(=O)NCCN4CCN(C)CC4)c3)c2)c1Cl,.,.,/
c1cc(Nc2nc(NC3CC3)c3ncn(-c4ccsc4)c3n2)ccn1,.,.,/
Cn1nnc(-c2ccc(Nc3nccc(-c4ccc(N5CCC(O)CC5)c(C#N)c4)n3)cc2)n1,.,.,/
c1ccc(CN2CCC(Nc3nc(Nc4ccc(N5CCOCC5)cc4)nc4c3ncn4-c3ccsc3)CC2)cc1,42.6,.,9.26
CN(C)CCN(Cc1ccccc1)C(=O)Nc1ccc(-c2cn[nH]c2)cc1N(C)C,.,.,/
CC(C)N(CCNc1nc(Nc2cccc(N(C)C)c2)nc2c1ncn2C1CCCCC1)C(C)C,.,.,/
COc1ccc(CCNc2nc(Nc3ccncc3)nc3c2ncn3C2CCCCC2)cc1,.,.,/
CN(C)c1cccc(Nc2nc(NCCOc3ccccc3)c3[nH]cnc3n2)c1,.,.,/
COc1ccc(CCNc2nc(Nc3ccc(N4CCOCC4)cc3)nc3c2ncn3Cc2ccc(C(F)(F)F)cc2)cc1,72,.,9.5
CCCc1nc(C(C)(C)O)c(C(=O)OCc2oc(=O)oc2C)n1Cc1ccc(-c2ccccc2-c2nn[nH]n2)cc1,/,.,/
c1nc(Nc2ccc(N3CCOCC3)cc2)c2[nH]c(N3CCN(Cc4ccc5c(c4)OCO5)CC3)nc2n1,43,.,.
CS(=O)(=O)c1ccc(Nc2nccc(-c3ccccc3)n2)cc1,.,.,/
Cc1nn(C)c(C)c1-c1nc(Nc2ccc(N3CCOCC3)cc2)c2ncn(CCN3CCCC3=O)c2n1,.,.,/
Nc1nc(Nc2ccccc2)cc(N2CCN(Cc3ccc4c(c3)OCO4)CC2)n1,.,.,/
SMILES,ASK1 primary,ULK1 inh,TruHits interf
Cc1ccc(-c2ncn(-c3ccc(Nc4nccc(-c5cncc6ccccc56)n4)cc3)n2)cn1,38,.,.
c1cncc(CNc2nc(Nc3ccc(N4CCOCC4)cc3)nc3c2ncn3C2CCCCC2)c1,36,.,.
O=C1CCCN1CCn1cnc2c(NC3CCN(Cc4ccccc4)CC3)nc(Nc3ccc(-n4ccnc4)cc3)nc21,.,.,/
Cc1cc(NCCOc2ccccc2)nc(Nc2cccc(N(C)C)c2)n1,57,.,6
c1ccc(N2CCN(c3nc(Nc4ccc(N5CCOCC5)cc4)c4ncn(C5CCCCC5)c4n3)CC2)nc1,44,64,.
CC(=O)Nc1ccc(Nc2nc(N3CCN(c4ccccn4)CC3)nc3c2ncn3C2CCCCC2)cc1,.,.,/
COc1ccc(-c2nc(NCCc3ccc(O)cc3)c3[nH]cnc3n2)cc1,.,.,/
CC(=O)c1cccc(-c2cc(C(=O)NC3CC3)ccn2)c1,.,.,/
NC(=O)c1cc2ccccc2cc1Nc1ccnc(Nc2ccc(N3CCOCC3)cc2)c1,36,.,.
FC(F)(F)c1ccc(Cn2cnc3c(NCc4ccccc4)nc(Nc4ccccc4)nc32)cc1,46.1,.,.
CCCNc1nc(Nc2ccc(-n3ccnc3)cc2)nc2nc[nH]c12,.,.,/
CN1CCN(C(=O)c2ccc(-c3nc4ccc(C(=O)Nc5ccccc5)cc4s3)cc2)CC1,.,.,/
Cn1cc(-c2ccc3cnc(Nc4ccc(-c5ccc(N6CCOCC6)nc5)cc4)nc3c2Cl)cn1,37.7,42.7,.
c1ccc(OCCNc2nc(NCCN3CCOCC3)nc3c2ncn3C2CCCCC2)cc1,.,.,/
COc1ccc(CCNc2nc(Nc3cccc(N(C)C)c3)nc3c2ncn3Cc2ccc(C(F)(F)F)cc2)cc1,.,.,/
COc1cccc(CN(CCCN2CCCC2)C(=O)Nc2ccc(-c3cn[nH]c3)cc2OC)c1,.,.,/
O=C(Cc1ccc2c(c1)OCO2)Nc1cc(Nc2ccccc2-c2ncn[nH]2)c(C(F)(F)F)cn1,.,.,/
Cc1cnc(Nc2ccc(N3CCOCC3)cc2)nc1NCc1ccccc1,37,.,.
Cc1cnc(N2CCCC2CO)nc1NCCN(C(C)C)C(C)C (centres undefined),.,.,/
CN(C)c1cccc(Nc2cc(Nc3ccccc3)ncn2)c1,37,.,.
Cn1cc(-c2nc(Nc3ccc(N4CCOCC4)cc3)ncc2F)cn1,.,.,/
Fc1ccc(-c2c(-c3ccnc(Nc4ccc(N5CCOCC5)cc4)c3)noc2NCc2ccccc2)cc1,36.6,.,.
COc1ccc(CCNc2nc(Nc3ccc(N4CCOCC4)cc3)ncc2C)cc1,40,.,.
Cc1cccc(Nc2ccc3c(cnn3-c3cccc(C(=O)NCCN4CCNCC4)c3)c2)c1Cl,43,.,.
CC(C)n1cnc2c(NCc3cccc(C(F)(F)F)c3)nc(Nc3ccc(N4CCOCC4)cc3)nc21,55!,.,6.4
SMILES,ASK1 primary,ULK1 inh,TruHits interf
c1cc(-n2cnc3c(Nc4ccc(N5CCOCC5)cc4)nc(N4CCN(Cc5ccc6c(c5)OCO6)CC4)nc32)cs1,51,.,.
COc1cc(-c2cn[nH]c2)cc2c(=O)[nH]c(C3COc4ccc(C)cc4C3)nc12 (centres undefined),39.8,.,.
COc1ccc(-c2ccc(C(=O)NCCN(C(C)C)C(C)C)s2)cc1,.,.,/
COc1cc2nc(Nc3ccc(N4CCOCC4)cc3)nc(NCCc3ccc(O)cc3)c2cc1OC,.,.,/
c1ccc(CNc2cc(Nc3ccncc3)ncn2)cc1,.,.,/
O=C(Cc1cn(-c2ccc(Nc3ccc(N4CCOCC4)cc3)nn2)c2ccccc12)NCCN1CCOCC1,.,.,/
Nc1cc(Nc2ccncn2)ncn1,.,.,/
O=C(NCCCN1CCCC1=O)c1ccnc(N2CCC(N3CCOCC3)CC2)c1,.,.,/
N#Cc1cc(-c2ccnc(Nc3ccc(N4CCOCC4)cc3)n2)cc(N2CCN(C3CC3)CC2)c1,.,.,/
Nc1nc(Nc2ccc(N3CCOCC3)cc2)nc2c1ncn2C1CCCCC1,.,.,/
COc1cc(Nc2nc(-c3c(C)noc3C)nc3c2ncn3Cc2ccc(C(F)(F)F)cc2)cc(OC)c1OC,37,.,.
Cc1cnc(CNC(=O)c2ccc3cncc(-c4ccccc4)c3n2)cn1,/,.,/
Cn1c(Nc2nc3ncnc(NCCN4CCOCC4)c3[nH]2)nc2ccccc21,.,.,/
